Data published in PubChem BioAssay (EPA / NIEHS).
Where “and” joins values, the source holds several entries; their conditions need not be identical. Identical values can stand only once. Inconclusive results are not listed. More than one record can exist for a structure, and the calls need not agree. Calls of active or inactive are those of the source. How the source made its calls, unless noted: active means hit-call score of the fitted dose curve at least 0.9, where 1 is the maximum; inconclusive means response in the unintended direction; inactive means score below 0.9.

What was measured:
[1] = read-out: Signal transducer and activator of transcription 3 (Homo sapiens) (UniProt P40763); experiment: LTEA_HepaRG_STAT3: Life Technologies and Expression Analysis (LTEA) Assay for Signal transducer and activator of transcription (STAT3) using HepaRG (AID 2283529; active means hit-call score of the fitted dose curve at least 0.9, where 1 is the maximum; inactive means score below 0.9); details: mRNA level, 48 h; actives raise or lower the signal
Outline: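 Differentiated human HepaRG cells in serum-free induction medium were exposed in duplicate for 48 h to eight half-log concentrations up to 100 uM in 0.5% DMSO. STAT3 mRNA was quantified by TaqMan qRT-PCR, normalized to ACTB, GAPDH and POLR2A, and fitted bidirectionally against DMSO.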

[2] = read-out: solute carrier (SLCO1B1), SLCO1B1 (gene 10599); experiment: LTEA_HepaRG_SLCO1B1: Life Technologies and Expression Analysis (LTEA) Assay for solute carrier (SLCO1B1) using HepaRG (AID 2283530; active means hit-call score of the fitted dose curve at least 0.9, where 1 is the maximum; inactive means score below 0.9); details: mRNA level, 48 h; actives raise or lower the signal
Outline: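 Differentiated human HepaRG cells were exposed for 48 h in serum-free induction medium to eight half-log concentrations, top 100 uM, in 0.5% DMSO. SLCO1B1 mRNA was measured by qRT-PCR, normalized to ACTB, GAPDH and POLR2A, and fitted bidirectionally against DMSO.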

[3] = read-out: sulfotransferase 2A1 (SULT2A1), SULT2A1 (gene 6822); experiment: LTEA_HepaRG_SULT2A1: Life Technologies and Expression Analysis (LTEA) Assay for sulfotransferase 2A1 (SULT2A1) using HepaRG (AID 2283531; active means hit-call score of the fitted dose curve at least 0.9, where 1 is the maximum; inactive means score below 0.9); details: mRNA level, 48 h; actives raise or lower the signal
Outline: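 HepaRG human liver cells, 48 h exposure in serum-free induction medium to 8 half-log concentrations topping at 100 µM (0.5% DMSO), duplicate wells. SULT2A1 mRNA measured by TaqMan qRT-PCR, normalized to ACTB/GAPDH/POLR2A; bidirectional fit against DMSO.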

[4] = read-out: Transforming Growth Factor (TGFA), TGFA (gene 7039); experiment: LTEA_HepaRG_TGFA: Life Technologies and Expression Analysis (LTEA) Assay for Transforming Growth Factor (TGFA) using HepaRG (AID 2283532; active means hit-call score of the fitted dose curve at least 0.9, where 1 is the maximum; inactive means score below 0.9); details: mRNA level, 48 h; actives raise or lower the signal
Outline: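 Differentiated human HepaRG cells, plated 48 h then switched to serum-free induction medium, were exposed in duplicate for 48 h to 8-point half-log series from 100 uM in 0.5% DMSO. TGFA mRNA measured by qRT-PCR, normalized to ACTB/GAPDH/POLR2A, bidirectional fit versus DMSO.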

[5] = read-out: Transforming Growth Factor (TGFB1), TGFB1 (gene 7040); experiment: LTEA_HepaRG_TGFB1: Life Technologies and Expression Analysis (LTEA) Assay for Transforming Growth Factor (TGFB1) Transporter using HepaRG (AID 2283533; active means hit-call score of the fitted dose curve at least 0.9, where 1 is the maximum; inactive means score below 0.9); details: mRNA level, 48 h; actives raise or lower the signal
Outline: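 Differentiated HepaRG cells exposed 48 hr in serum-free induction medium to eight half-log concentrations up to 100 uM (0.5% DMSO), duplicate; TGFB1 mRNA by TaqMan qRT-PCR normalised to ACTB, GAPDH, POLR2A; bidirectional fit against DMSO.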

TIMP1, TIMP1 (gene 7076) = experiment: LTEA_HepaRG_TIMP1: Life Technologies and Expression Analysis (LTEA) Assay for TIMP1 using HepaRG (AID 2283534; active means hit-call score of the fitted dose curve at least 0.9, where 1 is the maximum; inactive means score below 0.9); details: mRNA level, 48 h; actives raise or lower the signal
Outline: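 Differentiated HepaRG cells exposed 48 h in serum-free induction medium, duplicates, eight half-log concentrations from 100 uM in 0.5% DMSO. TIMP1 mRNA by qRT-PCR normalized to ACTB, GAPDH, POLR2A; bidirectional fitting against DMSO.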

[6] = read-out: Tumor necrosis factor receptor 1 (TNFRSF1A), TNFRSF1A (gene 7132); experiment: LTEA_HepaRG_TNFRSF1A: Life Technologies and Expression Analysis (LTEA) Assay for Tumor necrosis factor receptor 1 (TNFRSF1A) using HepaRG (AID 2283535; active means hit-call score of the fitted dose curve at least 0.9, where 1 is the maximum; inactive means score below 0.9); details: mRNA level, 48 h; actives raise or lower the signal
Outline: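 Differentiated HepaRG cells in serum-free induction medium, exposed 48 h in duplicate to 8 half-log concentrations up to 100 uM in 0.5% DMSO. TNFRSF1A mRNA by Fluidigm TaqMan qRT-PCR, normalized to ACTB, GAPDH, POLR2A; bidirectional fit.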

[7] = read-out: Thyroid Hormone Responsive (THRSP), THRSP (gene 7069); experiment: LTEA_HepaRG_THRSP: Life Technologies and Expression Analysis (LTEA) Assay for Thyroid Hormone Responsive (THRSP) using HepaRG (AID 2283536; active means hit-call score of the fitted dose curve at least 0.9, where 1 is the maximum; inactive means score below 0.9); details: mRNA level, 48 h; actives raise or lower the signal
Outline: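 Differentiated human HepaRG cells were exposed in duplicate for 48 h in serum-free induction medium to eight concentrations (top 100 uM, half-log steps, 0.5% DMSO). Expression was quantified by TaqMan qRT-PCR, normalized to ACTB, GAPDH and POLR2A, with bidirectional fitting against DMSO.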

[8] = read-out: Cellular tumor antigen p53 (Homo sapiens) (UniProt P04637); experiment: LTEA_HepaRG_TP53: Life Technologies and Expression Analysis (LTEA) Assay for Tumor Protein P53 (TP53) using HepaRG (AID 2283537; active means hit-call score of the fitted dose curve at least 0.9, where 1 is the maximum; inactive means score below 0.9); details: mRNA level, 48 h; actives raise or lower the signal
Outline: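 TP53 transcript measured by qRT-PCR, normalized to three housekeeping genes, after 48 h treatment of human HepaRG cultures with chemicals from 100 uM downward in half-log steps (0.5% DMSO vehicle, serum-free induction medium). Up- or down-regulation fitted against DMSO.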

[9] = read-out: UDP glucuronosyltransferase (UGT1A1), UGT1A1 (gene 54658); experiment: LTEA_HepaRG_UGT1A1: Life Technologies and Expression Analysis (LTEA) Assay for UDP glucuronosyltransferase (UGT1A1) using HepaRG (AID 2283538; active means hit-call score of the fitted dose curve at least 0.9, where 1 is the maximum; inactive means score below 0.9); details: mRNA level, 48 h; actives raise or lower the signal
Outline: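 HepaRG cells, 0.5% DMSO vehicle, 48 h exposure in serum-free induction medium to 8-point half-log series topping at 100 uM, in duplicate. UGT1A1 mRNA by Fluidigm qRT-PCR, normalized to ACTB/GAPDH/POLR2A; bidirectional fit versus DMSO.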

[10] = read-out: UDP glucuronosyltransferase (UGT1A6), UGT1A6 (gene 54578); experiment: LTEA_HepaRG_UGT1A6: Life Technologies and Expression Analysis (LTEA) Assay for UDP glucuronosyltransferase (UGT1A6) using HepaRG (AID 2283539; active means hit-call score of the fitted dose curve at least 0.9, where 1 is the maximum; inactive means score below 0.9); details: mRNA level, 48 h; actives raise or lower the signal
Outline: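 Differentiated HepaRG cells, ~100,000/well, were exposed for 48 h in serum-free induction medium with 0.5% DMSO to 8-point half-log series topping at 100 uM, in duplicate. mRNA measured by Fluidigm TaqMan qRT-PCR, normalized to ACTB, GAPDH and POLR2A.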

[11] = read-out: X-box binding protein 1 (XBP1), XBP1 (gene 7494); experiment: LTEA_HepaRG_XBP1: Life Technologies and Expression Analysis (LTEA) Assay for X-box binding protein 1 (XBP1) using HepaRG (AID 2283540; active means hit-call score of the fitted dose curve at least 0.9, where 1 is the maximum; inactive means score below 0.9); details: mRNA level, 48 h; actives raise or lower the signal
Outline: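 Differentiated human HepaRG cells in serum-free induction medium exposed 48 h in duplicate to eight half-log concentrations up to 100 uM in 0.5% DMSO. XBP1 mRNA measured by Fluidigm TaqMan qRT-PCR, normalized to ACTB, GAPDH, POLR2A; bidirectional fitting against DMSO.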

[12] = LTEA_HepaRG_LDH_cytotoxicity: Cytotoxicity Assessment in the Life Technologies and Expression Analysis (LTEA) Assay (AID 2283563);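 on AC50: LDH activity released into spent culture medium as a marker of cell death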
Outline: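 Differentiated HepaRG cells in serum-free induction medium, exposed 48 h in duplicate to 8 half-log concentrations up to 100 uM in 0.5% DMSO. Cytotoxicity from LDH measured in spent medium, fit relative to DMSO.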

[13] = ATG_XTT_Cytotoxicity: Cytotoxicity Assessment in the Attagene TRANS-FACTORIAL HepG2 Assay (AID 2283584)
Outline: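 HepG2 cells transiently transfected with GAL4-UAS multiple reporter units, dosed 24 h; cytotoxicity read by XTT as loss of signal versus DMSO baseline.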

[14] = TOX21_p53_BLA_p2_viability: Viability Assessment in the Tox21 HCT-116 p53 Agonism Beta-lactamase Assay, Phase 2 (AID 2283591);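 further: compound exposure lasted 16 h at 37 °C; actives lower the ATP signal meaning cytotoxicity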
Outline: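 HCT-116 p53-bla cells (4000/well) rested 5 h at 37C, then received compounds in DMSO (217-fold dilution) for 16 h at 37C, 5% CO2. After the CCF4 read, CellTiter-Glo was added; ATP luminescence was read after 30 min at room temperature.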

[15] = TOX21_p53_BLA_p3_viability: Viability Assessment in the Tox21 HCT-116 p53 Agonism Beta-lactamase Assay, Phase 3 (AID 2283593);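 further: cells exposed to compound for 16 h before reading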
Outline: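 HCT-116 cells (4000/well) rested 5 h at 37C, then got DMSO compounds by pin tool (217-fold dilution) for 16 h at 37C, 5% CO2. After the bla read, CellTiter-Glo was added and luminescence read at 30 min, room temperature.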

[16] = target: Cellular tumor antigen p53 (Homo sapiens) (UniProt P04637); experiment: TOX21_p53_BLA_p3_ratio: Tox21 HCT-116 p53 Agonism Beta-lactamase Assay, Ratio, Phase 3 (AID 2283596)
Outline: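 HCT116 p53-bla cells (4000/well) given compound in DMSO (217-fold dilution) after 5 h, incubated 16 h at 37C. CCF4-AM substrate 2 h at room temperature; 460/530 nm emission ratio, gain fitted against DMSO.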

[17] = TOX21_p53_BLA_p4_viability: Viability Assessment in the Tox21 HCT-116 p53 Agonism Beta-lactamase Assay, Phase 4 (AID 2283597);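 further: hits lower the luminescence signal meaning cytotoxicity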
Outline: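 HCT-116 p53-bla cells, 4000/well, dosed after 5 h attachment and incubated 16 h at 37 °C, 5% CO2. Viability from CellTiter-Glo ATP luminescence after 30 min at room temperature, taken after the beta-lactamase read; loss of signal indicates cytotoxicity.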

[18] = target: Cellular tumor antigen p53 (Homo sapiens) (UniProt P04637); experiment: TOX21_p53_BLA_p5_ratio: Tox21 HCT-116 p53 Agonism Beta-lactamase Assay, Ratio, Phase 5 (AID 2283599)
Outline: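 HCT-116 cells carrying a p53-inducible beta-lactamase reporter were seeded at 4000 cells/well and dosed after 5 h with compound in DMSO (217-fold dilution). After 16 h at 37C, CCF4-AM substrate was added for 2 h, and the 460/530 nm emission ratio was scored as gain-of-signal versus DMSO.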

[19] = target: Cellular tumor antigen p53 (Homo sapiens) (UniProt P04637); experiment: TOX21_p53_BLA_p2_ratio: Tox21 HCT-116 p53 Agonism Beta-lactamase Assay, Ratio, Phase 2 (AID 2283592)
Outline: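 HCT-116 cells with p53-responsive beta-lactamase reporter, 4000 cells/well, preincubated 5 h, then compound in DMSO (217-fold dilution) for 16 h at 37C. CCF4-AM substrate 2 h at room temperature; 460/530 nm emission ratio fitted upward versus DMSO.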

Measured: AC50

Sequence of Cellular tumor antigen p53 (Homo sapiens) (P04637 whole entry, looked up): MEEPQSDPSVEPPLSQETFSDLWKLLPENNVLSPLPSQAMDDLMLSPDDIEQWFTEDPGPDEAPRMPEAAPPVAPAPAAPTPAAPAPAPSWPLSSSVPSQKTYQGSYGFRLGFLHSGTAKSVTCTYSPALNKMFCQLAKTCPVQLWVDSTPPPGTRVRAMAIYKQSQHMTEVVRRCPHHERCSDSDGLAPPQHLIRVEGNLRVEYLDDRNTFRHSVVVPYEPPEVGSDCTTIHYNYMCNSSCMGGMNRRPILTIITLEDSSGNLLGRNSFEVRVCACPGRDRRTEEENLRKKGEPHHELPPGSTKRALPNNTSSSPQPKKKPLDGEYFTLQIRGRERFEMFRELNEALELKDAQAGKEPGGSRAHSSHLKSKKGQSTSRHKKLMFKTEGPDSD
Sequence of Signal transducer and activator of transcription 3 (Homo sapiens) (P40763 whole entry, looked up): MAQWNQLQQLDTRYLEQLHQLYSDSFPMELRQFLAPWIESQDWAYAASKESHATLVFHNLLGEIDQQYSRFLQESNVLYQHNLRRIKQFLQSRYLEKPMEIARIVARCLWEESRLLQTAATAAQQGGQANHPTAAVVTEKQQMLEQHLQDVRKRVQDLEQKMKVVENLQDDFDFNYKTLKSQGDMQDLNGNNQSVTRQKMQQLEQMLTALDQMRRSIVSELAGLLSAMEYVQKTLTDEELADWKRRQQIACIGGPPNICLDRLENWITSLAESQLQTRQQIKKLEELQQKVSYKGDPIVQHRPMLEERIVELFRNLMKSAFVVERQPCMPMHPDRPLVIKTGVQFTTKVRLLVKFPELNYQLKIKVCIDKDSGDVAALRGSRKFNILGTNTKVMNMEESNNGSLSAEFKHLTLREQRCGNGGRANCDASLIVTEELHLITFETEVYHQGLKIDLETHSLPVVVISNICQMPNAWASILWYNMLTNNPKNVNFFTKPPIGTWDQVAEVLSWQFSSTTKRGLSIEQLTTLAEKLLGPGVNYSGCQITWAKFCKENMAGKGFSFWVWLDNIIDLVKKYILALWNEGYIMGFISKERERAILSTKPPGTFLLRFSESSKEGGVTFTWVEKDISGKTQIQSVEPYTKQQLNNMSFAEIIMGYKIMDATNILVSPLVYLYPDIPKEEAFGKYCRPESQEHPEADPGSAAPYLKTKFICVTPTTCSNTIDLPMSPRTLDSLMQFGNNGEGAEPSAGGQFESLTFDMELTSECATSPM

C=C(C)C(N)=O
not listed: [19]
inactive: all other assays above

CC(=O)OCC=C(C)CCC=C(C)CCC=C(C)C
inactive: [13]

C=CC(=O)OCC(CO)(COC(=O)C=C)COC(=O)C=C
inactive: [13]

CC/C(=C(\c1ccccc1)c1ccc(OCCN(C)C)cc1)c1ccccc1
inactive: [2] | [3] | [4] | [5] | TIMP1, TIMP1 (gene 7076) | [6] | [7] | [9] | [10] | [13] | [14] | [19] | [16] | [17]
active: [1] 60.3 µM and 95.8 µM | [2] 45.8 µM | [3] 74.6 µM | [4] 94.2 µM | [5] 73.5 µM | TIMP1, TIMP1 (gene 7076) 83.7 µM | [6] 66.3 µM | [8] 45.8 µM and 40 µM | [9] 32.1 µM | [10] 45.8 µM | [11] 45.8 µM and 96.2 µM | [12] 63.5 µM and 73.5 µM | [14] 33.7 µM and 69.5 µM and 35.2 µM | [19] 47.8 µM and 84.4 µM and 43.5 µM | [16] 86.9 µM [middle of 4 runs] | [17] 22.9 µM and 46.5 µM and 32.3 µM | [18] 75.4 µM [middle of 4 runs]

CCCC[N+](C)(CCCC)CCCC
inactive: [13]

C1COCO1
inactive: [13]

c1ccc2c(c1)-c1ccc3ccc4cccc5cc-2c1c3c45
inactive: [13]

NNC(=O)OCc1ccccc1
inactive: [13]

CC1(C)[C@H](C=C(Cl)Cl)[C@H]1C(=O)OCc1cccc(Oc2ccccc2)c1
inactive: [13]

CC=CC(=O)C1=C(C)C=CCC1(C)C
inactive: [13]

C[C@]12CC[C@@H]3c4ccc(O)cc4CC[C@H]3[C@@H]1CC[C@@H]2O
inactive: [1] | [2] | [4] | [5] | TIMP1, TIMP1 (gene 7076) | [6] | [7] | [8] | [10] | [11] | [12] | [13] | [14] | [15] | [16] | [17] | [18]
active: [3] 50 µM | [9] 10.3 µM | [16] 32 µM and 34.9 µM | [18] 31.7 µM and 34.6 µM
